CF NFkB inh: inhibitors of PAF-induced NF-kB signaling, primary screen, cell-based, GFP fluorescence, uHTS; inhibition, % at 5 µM; 360,000 tested, 0.86% active; AID 588850, 2011; KKLEB NF-kB-GFP reporter, GFP fluorescence overnight;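 active = at least 50% inhibition at 5 µM, scaled per plate between neutral and stimulator controls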;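 note: PAF is a Pseudomonas aeruginosa culture filtrate used as stimulus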
Peg3 promoter: Peg3 promoter-driven luciferase inhibitors, primary screen, cell-based, HeLa, luciferase luminescence; AID 588405, 2011; inhibition, % at 20 µM; HeLa PEG-Prom luciferase reporter, overnight; 360,000 tested, 1.7% active;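 active = inhibition of at least 50% at 20 µM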
HIF-2a block: HIF-2a reporter inhibitors, primary screen, luminescence, 786-0 RCC cells. 786-0 RCC cells HIF-2a reporter, luciferase luminescence, overnight. inhibition, % at 18.8 µM. 360,000 tested, 0.72% active. AID 624352, 2012;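 active = inhibition of the luminescence signal of 40% or more relative to plate controls, in a single-dose primary screen at 18.75 µM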
TRPM1 prom inh: inhibitors of MITF-dependent TRPM1 promoter reporter, primary screen, cell-based, SK-MEL-5, single point, luciferase; inhibition, % at 12.5 µM; SK-MEL-5 TRPM1 promoter luciferase, 24 h; AID 488899, 2010; 330,000 tested, 0.83% active;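 active = mean inhibition across replicates of 60% or more, whatever share of single replicates reaches that level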
ABHD5 PLIN5 PPI: ABHD5-PLIN5 interaction inhibitors, primary screen, cell lysate, split luciferase complementation, luminescence; Perilipin-5 (Homo sapiens) + 1-acylglycerol-3-phosphate O-acyltransferase ABHD5 (Homo …; Split G. princeps luciferase complementation, 4 h; inhibition, % at 4 µM; 360,000 tested, 0.78% active;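 active = inhibition above the mean inhibition across every tested compound plus 3 SD, cut at about 22% in these data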
Target sequence (Q00G26 whole entry, looked up): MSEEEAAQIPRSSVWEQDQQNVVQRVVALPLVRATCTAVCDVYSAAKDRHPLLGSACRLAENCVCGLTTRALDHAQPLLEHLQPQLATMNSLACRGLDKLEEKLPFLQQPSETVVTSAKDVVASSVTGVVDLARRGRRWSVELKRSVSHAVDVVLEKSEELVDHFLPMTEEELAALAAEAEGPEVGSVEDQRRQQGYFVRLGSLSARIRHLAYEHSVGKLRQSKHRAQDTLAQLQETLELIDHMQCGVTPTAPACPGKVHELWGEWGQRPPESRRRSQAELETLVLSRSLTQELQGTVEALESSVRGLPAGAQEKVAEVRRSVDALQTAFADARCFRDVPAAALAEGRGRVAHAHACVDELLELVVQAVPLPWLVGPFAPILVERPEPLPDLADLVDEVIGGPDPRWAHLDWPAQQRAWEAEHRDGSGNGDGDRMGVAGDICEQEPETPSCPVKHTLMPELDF
Target sequence (Q8WTS1 whole entry, looked up): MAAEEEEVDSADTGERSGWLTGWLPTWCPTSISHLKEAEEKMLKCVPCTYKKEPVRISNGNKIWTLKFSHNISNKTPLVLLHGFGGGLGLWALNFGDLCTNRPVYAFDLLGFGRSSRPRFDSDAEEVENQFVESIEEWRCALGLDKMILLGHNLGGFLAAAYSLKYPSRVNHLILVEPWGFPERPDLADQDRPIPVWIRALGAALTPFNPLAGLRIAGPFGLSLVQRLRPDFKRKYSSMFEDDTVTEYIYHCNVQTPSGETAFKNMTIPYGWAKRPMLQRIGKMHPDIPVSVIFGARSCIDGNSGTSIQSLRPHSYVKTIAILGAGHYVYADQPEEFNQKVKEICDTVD
KKLEB tox: cytotoxicity in KKLEB CF airway cells, primary screen, cytotoxicity control for CF NF-kB inhibitor project, cell-based, uHTS, fluorescence assay plates | KKLEB CF airway cells viability, ATPlite luminescence, overnight; stronger effect = lower value; cells stimulated with P. aeruginosa culture filtrate | activity change (cytotoxicity), % at 5 µM | 360,000 tested, 0.36% active;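 active = corrected activity change at or below -50% at 5 µM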
Hits are given with their value; n = inactive; u = inconclusive; x = no result shown. Sampled rows, rich in hits. Any-hit rate of the full collection: about 3%.

SMILES	CF NFkB inh	Peg3 promoter	HIF-2a block	TRPM1 prom inh	ABHD5 PLIN5 PPI	KKLEB tox
C=CCn1c(=O)/c(=C/c2cc(OC)c(OC)c(OC)c2)s/c1=C(/C#N)c1nc2ccccc2n1C	n	n	n	n	n	-50
CC(C)n1cc(/C=C/c2cc[n+](C)cc2)c2ccccc21	n	n	n	63	n	n
CCC(C)(C)NC(=O)C(c1ccc(F)cc1)N(Cc1cccc(OC)c1)C(=O)c1cnccn1 (stereo unspecified)	n	58	n	n	n	n
CC(=O)OCC(=O)[C@@]1(O)CC[C@H]2[C@@H]3CCC4=CC(=O)C=C[C@]4(C)[C@H]3[C@@H](O)C[C@@]21C	80.3	n	n	n	n	n
N#Cc1ccc(NC(=O)C2=COCCO2)cc1	n	n	n	n	n	n
O=C(/C=C/Nc1ccc(F)cc1F)c1cccs1	n	n	n	n	n	-67.8
Cc1ccc(OCC(=O)NCCCNC(=O)c2ccccn2)cc1	n	n	n	n	n	n
Cc1[nH][nH]c(=O)c1C(c1c(C)[nH][nH]c1=O)c1cn(Cc2ccccc2Cl)c2ccccc12	68	56	n	n	n	n
COc1ccc(CCNC(=O)Cc2ccc(NC3=NC4CS(=O)(=O)CC4S3)cc2)c(OC)c1 (stereo unspecified)	n	n	n	x	n	n
CCC(=O)NC1CCN(C(=S)NC)CC1	n	n	n	n	n	n
O=C(CCl)N1c2ccccc2Sc2c1ccc1ccccc21	n	58	n	n	n	n
CC(C)CN(C(=O)COC(=O)C12CC3CC(CC(C3)C1)C2)c1c(N)n(Cc2ccccc2)c(=O)[nH]c1=O	n	n	n	88	n	n
CC(C)(C)c1ccc(C2CC2C(=O)N/N=C\c2ccc[nH]2)cc1 (stereo unspecified)	58	n	n	n	n	n
CCOc1ncccc1C(=O)OCC(=O)NCc1cccs1	n	n	n	n	n	n
O=C(Cn1ncn2c(cc3ccccc32)c1=O)NCc1ccco1	n	n	n	n	29	n
CN1CCN(c2ccc(Cl)cc2NC(=O)/C=C/c2cccc(F)c2)CC1	n	n	n	n	22.1	n
CCOc1ccc2nc3cc(NCc4ccc(OC)cc4)ccc3c(N)c2c1	n	92.7	n	u	n	n
O=[N+]([O-])c1cc(-c2nc(-c3ccncc3)no2)ccc1Cl	n	105	n	n	n	n
C[C@]12c3[nH]c4ccc(Cl)cc4c3CCN1C(=O)[C@@H](CC(=O)NCC13CC4CC(CC(C4)C1)C3)C[C@@H]2C(=O)N1CCCCC1	n	56.4	n	n	n	n
CCOC(=O)/C=C1\CN(CCC(C)C)S(=O)(=O)c2ccccc21	n	n	n	n	n	n
OC(CN1CCCCC1)Cn1c2ccc(Cl)cc2c2cc(Cl)ccc21 (stereo unspecified)	n	104	n	n	n	n
COc1ccc(C(=O)NCCN(C)C)c2nc3ccccc3cc12	n	92	n	95	n	n
CCc1nc2c(OCc3cccc(OC)c3)cccn2c1N(C)C(=O)c1ccc(OC)cc1	n	n	n	x	n	n
O=C(Nc1nnc(-c2ccc(F)cc2)s1)Nc1ccccc1F	n	n	n	x	n	n
Cc1ccc2cc(CN(Cc3ccc4c(c3)OCO4)Cc3nnnn3Cc3ccco3)c(=O)[nH]c2c1	n	n	n	n	n	n
SMILES	CF NFkB inh	Peg3 promoter	HIF-2a block	TRPM1 prom inh	ABHD5 PLIN5 PPI	KKLEB tox
Nc1ccc(-c2cnc(N)c(C(=O)c3cccnc3)n2)cn1	80.9	n	n	n	n	n
CN(Cc1cccc(C(F)(F)F)c1)C(=O)[C@H]1O[C@@H](n2ccc(N)nc2=O)[C@H](O)[C@@H]1O	n	n	n	x	n	n
CC(=O)N1c2ccc(S(=O)(=O)N3CCC(C(=O)N4CC(C)CC(C)C4)CC3)cc2CC1C (stereo unspecified)	n	n	n	n	n	n
C[N+](C)(CCOc1ccccc1)Cc1ccccc1	n	n	n	n	n	n
COc1ccccc1OCCC(=O)OCC(=O)NCc1ccc(Cl)cc1	n	n	n	n	n	n
Cc1ccc2c(c1)c1c(n2CC(O)CNC2CCCC2)CCCC1 (stereo unspecified)	n	61.0	n	n	n	n
CC1=C(C(=O)N(C)C)CC(CC(=O)NC2CCCC2)C(=O)N1CCCN1CCCC1=O (stereo unspecified)	n	n	n	x	n	n
Cc1ccc(C2=NOC(=O)/C2=C\C=C\c2ccccc2)cc1	92	106	n	96	n	-61
COc1ccc2[nH]cc(C(=O)CN3CC(C)CC(C)C3)c2c1 (stereo unspecified)	n	n	n	n	n	n
COc1ccc(Br)cc1CN1CCN(C(=O)c2ccco2)CC1	n	n	n	n	n	n
CCCCN1C(=O)C(CC(=O)NC2CCCCC2)CC(C(=O)N(C(C)C)C(C)C)=C1C (stereo unspecified)	n	n	n	x	n	n
O=C(Nc1ccncc1)c1ccc2c(c1)S(=O)(=O)c1ccccc1C2=O	n	n	n	n	n	n
COc1ccc(CC(N)c2csc(NC(=O)C(c3ccccc3)c3ccccc3)n2)cc1 (stereo unspecified)	n	98	n	x	n	n
CCOC(=O)c1c(NC(=O)CSc2nnnn2-c2ccccc2)sc2c1CC(C)(C)NC2(C)C	n	54.8	n	n	n	n
CC1(C)C[C@H](O)[C@]2(CO)[C@H](O)C[C@]3(C)C(=CCC4[C@@]5(C)CC[C@H](O)C(C)(C)C5CC[C@]43C)[C@@H]2C1 (stereo partly specified)	69	95	n	n	n	-65
Cc1ccc(O)c(-c2cc(C(=O)Nc3ccc(S(=O)(=O)N4CC(C)OC(C)C4)cc3)[nH]n2)c1 (stereo unspecified)	n	54.5	n	n	n	n
O=C(Nc1cccc(O)c1)c1cc(-c2ccc3c(c2)OCO3)on1	n	n	n	n	n	-70
CCCCN1C(=O)C(CC(=O)NCC2CCCCC2)CC(C(=O)N2CCCCCC2)=C1C (stereo unspecified)	x	x	n	x	n	x
O=C(/C=C/Nc1ccc(Br)cc1F)c1ccco1	n	n	n	n	n	-65.2
COCCNC(=O)/C(C#N)=C/c1cccc(NC(=O)c2ccccc2Cl)c1	n	n	n	n	n	n
CC(=O)c1ccc(S(=O)(=O)NC2CC(=O)N(c3ccc(C)c(C)c3)C2)cc1 (stereo unspecified)	n	n	n	n	n	n
Cc1ccc(N/C=C/C(=O)c2cccs2)cc1	n	n	n	n	n	-53.6
CCC(c1nnnn1Cc1ccco1)N(Cc1ccccc1OC)Cc1cc2cc(C)ccc2[nH]c1=O (stereo unspecified)	n	n	n	n	n	n
Cc1ccccc1CN1C(=O)c2ccccc2Sc2ccc(C(=O)NCCN3CCOCC3)cc21	n	n	n	n	n	n
Cc1ccc(-c2c(C)sc3ncn(CC(=O)N4CCOCC4)c(=O)c23)cc1C	n	n	n	n	n	n
CCOC(=O)Cn1c(=N)n(CCOc2ccc(OC)cc2)c2ccccc21	n	n	n	n	n	n
COc1ccc(-n2ncc3c(N4CCCCC4)ncnc32)cc1	n	81	81	84	n	-82

Assay outcomes (PubChem)
